# Columns and labels:
# Test in all cases: DAPPL (digital affinity profiling via proximity ligation, sequencing); 10 mM Tris-HCl pH 7.5, 50 mM NaCl, 1 mM DTT, 4% glycerol, room temperature, 30 min; GST-TFs on glutathione beads, 16-mer random dsDNA library, 0.1% formaldehyde crosslink after washing; high values mean tight binding
# Details in all cases: protein: recombinant; tags: N-terminal GST; dsDNA, one strand shown
# [1] = molecular target: T1, FLI1 (Homo sapiens, UniProt Q01543 1-452)
# T1 sequence: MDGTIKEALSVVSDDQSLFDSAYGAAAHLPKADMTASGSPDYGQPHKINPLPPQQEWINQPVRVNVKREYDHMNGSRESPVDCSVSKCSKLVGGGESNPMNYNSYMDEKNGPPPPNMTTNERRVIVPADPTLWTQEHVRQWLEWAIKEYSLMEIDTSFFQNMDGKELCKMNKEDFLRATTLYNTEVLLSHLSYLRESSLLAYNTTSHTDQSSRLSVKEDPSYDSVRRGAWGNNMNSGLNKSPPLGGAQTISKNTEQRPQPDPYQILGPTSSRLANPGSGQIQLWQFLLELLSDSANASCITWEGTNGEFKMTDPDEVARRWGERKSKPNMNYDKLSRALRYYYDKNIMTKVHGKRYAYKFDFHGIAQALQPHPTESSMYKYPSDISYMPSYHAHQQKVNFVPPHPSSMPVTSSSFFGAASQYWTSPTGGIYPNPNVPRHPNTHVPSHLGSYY
# Summary of the method: (§1)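 Pools of DNA-barcoded human transcription factors, expressed in yeast as GST fusions on glutathione beads and combined with a tag-only sample, were incubated with 200 nmole of a 16-mer random double-stranded DNA library. Incubation took 30 min at room temperature in Tris/NaCl/DTT/glycerol buffer and was followed by washing, 0.1% formaldehyde crosslinking, proximity ligation (BsaI/T4 ligase, 1 h, 37 °C), PCR amplification and sequencing on an Illumina NextSeq500. Binding signal is the ratio of a hexamer's read frequency for a factor to its frequency for the tag-only sample.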
# [2] = molecular target: T2, ELK1 (Homo sapiens, UniProt P19419 1-428)
# T2 sequence: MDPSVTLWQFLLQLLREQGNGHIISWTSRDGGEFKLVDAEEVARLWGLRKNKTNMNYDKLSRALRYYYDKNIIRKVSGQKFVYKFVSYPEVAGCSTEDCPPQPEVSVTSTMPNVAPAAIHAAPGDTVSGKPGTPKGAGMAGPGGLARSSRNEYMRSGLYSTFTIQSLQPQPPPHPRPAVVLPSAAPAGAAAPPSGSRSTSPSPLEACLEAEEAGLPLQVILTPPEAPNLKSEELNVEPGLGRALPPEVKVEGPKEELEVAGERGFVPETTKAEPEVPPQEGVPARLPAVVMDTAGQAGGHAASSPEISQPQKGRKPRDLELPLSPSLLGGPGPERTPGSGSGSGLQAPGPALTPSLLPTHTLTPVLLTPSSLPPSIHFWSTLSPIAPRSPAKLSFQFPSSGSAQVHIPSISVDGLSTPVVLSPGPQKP
# Summary of the method: as §1
# [3] = molecular target: T3, GABPA (Homo sapiens, UniProt Q06546 1-454)
# T3 sequence: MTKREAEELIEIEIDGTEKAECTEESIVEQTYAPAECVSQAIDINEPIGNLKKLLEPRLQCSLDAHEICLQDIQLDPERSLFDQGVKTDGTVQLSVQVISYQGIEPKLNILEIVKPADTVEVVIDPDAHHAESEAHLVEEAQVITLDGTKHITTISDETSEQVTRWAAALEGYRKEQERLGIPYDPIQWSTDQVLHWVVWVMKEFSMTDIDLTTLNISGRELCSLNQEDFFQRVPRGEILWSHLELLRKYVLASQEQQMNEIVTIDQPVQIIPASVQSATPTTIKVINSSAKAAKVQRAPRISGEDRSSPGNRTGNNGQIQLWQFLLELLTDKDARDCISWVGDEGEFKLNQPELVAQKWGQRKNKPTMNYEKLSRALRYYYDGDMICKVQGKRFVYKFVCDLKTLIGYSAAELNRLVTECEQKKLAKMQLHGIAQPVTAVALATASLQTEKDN
# Summary of the method: as §1
# [4] = molecular target: T4, ERG (Homo sapiens, UniProt P11308 1-479)
# T4 sequence: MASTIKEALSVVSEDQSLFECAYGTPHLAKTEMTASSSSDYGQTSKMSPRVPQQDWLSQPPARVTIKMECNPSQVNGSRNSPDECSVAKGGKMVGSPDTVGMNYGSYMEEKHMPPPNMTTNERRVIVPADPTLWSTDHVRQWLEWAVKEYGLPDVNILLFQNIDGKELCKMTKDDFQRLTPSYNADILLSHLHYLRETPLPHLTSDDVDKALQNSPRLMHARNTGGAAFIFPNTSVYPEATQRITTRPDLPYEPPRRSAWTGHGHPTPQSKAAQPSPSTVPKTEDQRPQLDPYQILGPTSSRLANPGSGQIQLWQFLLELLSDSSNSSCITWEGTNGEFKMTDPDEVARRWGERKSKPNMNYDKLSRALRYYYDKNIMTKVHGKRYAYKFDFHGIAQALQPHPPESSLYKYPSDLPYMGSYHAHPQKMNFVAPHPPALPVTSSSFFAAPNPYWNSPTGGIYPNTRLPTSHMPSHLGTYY
# Summary of the method: as §1
# [5] = molecular target: ELF1 (Homo sapiens, UniProt P32519 1-619)
# Sequence of ELF1 (P32519 whole entry): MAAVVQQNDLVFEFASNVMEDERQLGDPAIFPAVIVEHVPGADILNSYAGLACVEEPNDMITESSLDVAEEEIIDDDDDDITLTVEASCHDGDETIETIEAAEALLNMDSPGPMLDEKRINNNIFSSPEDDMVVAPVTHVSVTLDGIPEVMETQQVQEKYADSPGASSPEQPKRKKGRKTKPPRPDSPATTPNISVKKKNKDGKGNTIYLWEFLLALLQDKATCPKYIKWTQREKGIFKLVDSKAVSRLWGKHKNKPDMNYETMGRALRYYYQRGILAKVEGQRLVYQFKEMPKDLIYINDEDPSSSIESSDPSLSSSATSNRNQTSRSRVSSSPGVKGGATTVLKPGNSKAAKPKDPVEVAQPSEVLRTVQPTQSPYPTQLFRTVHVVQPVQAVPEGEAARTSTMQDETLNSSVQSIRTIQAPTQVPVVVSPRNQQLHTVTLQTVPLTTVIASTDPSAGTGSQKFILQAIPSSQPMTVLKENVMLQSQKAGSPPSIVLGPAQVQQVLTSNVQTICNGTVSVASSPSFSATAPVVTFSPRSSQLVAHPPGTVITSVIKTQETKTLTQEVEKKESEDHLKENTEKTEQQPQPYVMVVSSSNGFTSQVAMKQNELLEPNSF
# Summary of the method: as §1
# [6] = molecular target: T5, EHF (Homo sapiens, UniProt Q9NZC4 1-300)
# T5 sequence: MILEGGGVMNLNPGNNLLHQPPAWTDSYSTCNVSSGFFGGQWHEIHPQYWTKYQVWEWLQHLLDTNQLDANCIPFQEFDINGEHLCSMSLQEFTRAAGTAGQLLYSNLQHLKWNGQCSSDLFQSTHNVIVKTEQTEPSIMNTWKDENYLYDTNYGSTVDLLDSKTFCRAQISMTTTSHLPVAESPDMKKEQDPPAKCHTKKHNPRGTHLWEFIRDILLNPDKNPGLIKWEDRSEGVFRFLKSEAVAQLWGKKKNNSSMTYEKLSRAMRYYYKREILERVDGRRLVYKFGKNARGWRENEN
# Summary of the method: as §1
# [7] = molecular target: SPI1 (Homo sapiens, UniProt P17947 1-270)
# Summary of the method: as §1
# [8] = molecular target: SPIB (Homo sapiens, UniProt Q01892 1-262)
# Sequence of SPIB (Q01892 whole entry): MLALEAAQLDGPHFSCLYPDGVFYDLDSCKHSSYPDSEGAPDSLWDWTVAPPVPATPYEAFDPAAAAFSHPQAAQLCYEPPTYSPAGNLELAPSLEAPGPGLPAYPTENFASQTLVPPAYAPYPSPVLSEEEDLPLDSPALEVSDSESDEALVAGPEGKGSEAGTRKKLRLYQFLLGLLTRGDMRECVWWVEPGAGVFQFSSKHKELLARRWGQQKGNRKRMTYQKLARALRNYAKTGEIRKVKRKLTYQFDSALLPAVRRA
# Summary of the method: as §1
# [9] = molecular target: T6, ELK3 (Homo sapiens, UniProt P41970 1-407)
# T6 sequence: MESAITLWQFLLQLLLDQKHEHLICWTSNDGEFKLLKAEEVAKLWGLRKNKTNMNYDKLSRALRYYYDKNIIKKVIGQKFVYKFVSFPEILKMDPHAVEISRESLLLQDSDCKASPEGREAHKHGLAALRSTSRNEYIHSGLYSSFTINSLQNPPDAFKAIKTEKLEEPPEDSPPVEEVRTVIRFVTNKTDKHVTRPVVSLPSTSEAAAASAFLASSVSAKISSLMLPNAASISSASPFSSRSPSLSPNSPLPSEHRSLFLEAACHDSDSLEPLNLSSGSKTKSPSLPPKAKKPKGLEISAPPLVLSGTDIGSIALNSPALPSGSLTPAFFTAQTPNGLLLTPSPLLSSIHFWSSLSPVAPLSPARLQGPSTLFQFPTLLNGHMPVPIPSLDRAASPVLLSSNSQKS
# Summary of the method: as §1
Sequence,binding signal [1],binding signal [2],binding signal [3],binding signal [4],binding signal [5],binding signal [6],binding signal [7],binding signal [8],binding signal [9]
TTAAGT,"1.06 fold enrichment (6-mer frequency, TF over GST control)","1.3 fold enrichment (6-mer frequency, TF over GST control)","1.16 fold enrichment (6-mer frequency, TF over GST control)","1.17 fold enrichment (6-mer frequency, TF over GST control)","1.19 fold enrichment (6-mer frequency, TF over GST control)","1.15 fold enrichment (6-mer frequency, TF over GST control)","1.06 fold enrichment (6-mer frequency, TF over GST control)","1.2 fold enrichment (6-mer frequency, TF over GST control)","1.23 fold enrichment (6-mer frequency, TF over GST control)"
AAGGTA,"1.1 fold enrichment (6-mer frequency, TF over GST control)","1.08 fold enrichment (6-mer frequency, TF over GST control)","1.18 fold enrichment (6-mer frequency, TF over GST control)","1.05 fold enrichment (6-mer frequency, TF over GST control)","1.13 fold enrichment (6-mer frequency, TF over GST control)","1.1 fold enrichment (6-mer frequency, TF over GST control)","1.07 fold enrichment (6-mer frequency, TF over GST control)","1.05 fold enrichment (6-mer frequency, TF over GST control)","1.09 fold enrichment (6-mer frequency, TF over GST control)"
CCAACA,"1.06 fold enrichment (6-mer frequency, TF over GST control)","1.11 fold enrichment (6-mer frequency, TF over GST control)","1.09 fold enrichment (6-mer frequency, TF over GST control)","1 fold enrichment (6-mer frequency, TF over GST control)","1.04 fold enrichment (6-mer frequency, TF over GST control)","1.12 fold enrichment (6-mer frequency, TF over GST control)","1.01 fold enrichment (6-mer frequency, TF over GST control)","1.01 fold enrichment (6-mer frequency, TF over GST control)","1.03 fold enrichment (6-mer frequency, TF over GST control)"
ATCAAT,"1.12 fold enrichment (6-mer frequency, TF over GST control)","1.01 fold enrichment (6-mer frequency, TF over GST control)","1.16 fold enrichment (6-mer frequency, TF over GST control)","1.04 fold enrichment (6-mer frequency, TF over GST control)","1.15 fold enrichment (6-mer frequency, TF over GST control)","1.02 fold enrichment (6-mer frequency, TF over GST control)","1.06 fold enrichment (6-mer frequency, TF over GST control)","1.07 fold enrichment (6-mer frequency, TF over GST control)","1.06 fold enrichment (6-mer frequency, TF over GST control)"
GGGCTT,"1.31 fold enrichment (6-mer frequency, TF over GST control)","1.18 fold enrichment (6-mer frequency, TF over GST control)","1.15 fold enrichment (6-mer frequency, TF over GST control)","1.21 fold enrichment (6-mer frequency, TF over GST control)","1.19 fold enrichment (6-mer frequency, TF over GST control)","1.24 fold enrichment (6-mer frequency, TF over GST control)","1.1 fold enrichment (6-mer frequency, TF over GST control)","1.2 fold enrichment (6-mer frequency, TF over GST control)","1.41 fold enrichment (6-mer frequency, TF over GST control)"
TACGTT,"1.29 fold enrichment (6-mer frequency, TF over GST control)","1.26 fold enrichment (6-mer frequency, TF over GST control)","1.4 fold enrichment (6-mer frequency, TF over GST control)","1.31 fold enrichment (6-mer frequency, TF over GST control)","1.29 fold enrichment (6-mer frequency, TF over GST control)","1.24 fold enrichment (6-mer frequency, TF over GST control)","1.25 fold enrichment (6-mer frequency, TF over GST control)","1.33 fold enrichment (6-mer frequency, TF over GST control)","1.35 fold enrichment (6-mer frequency, TF over GST control)"
GCTTGG,"1.19 fold enrichment (6-mer frequency, TF over GST control)","1.15 fold enrichment (6-mer frequency, TF over GST control)","1.12 fold enrichment (6-mer frequency, TF over GST control)","1.09 fold enrichment (6-mer frequency, TF over GST control)","1.08 fold enrichment (6-mer frequency, TF over GST control)","1.05 fold enrichment (6-mer frequency, TF over GST control)","1.04 fold enrichment (6-mer frequency, TF over GST control)","1.16 fold enrichment (6-mer frequency, TF over GST control)","1.15 fold enrichment (6-mer frequency, TF over GST control)"
CTGTCC,"1.34 fold enrichment (6-mer frequency, TF over GST control)","1.22 fold enrichment (6-mer frequency, TF over GST control)","1.29 fold enrichment (6-mer frequency, TF over GST control)","1.28 fold enrichment (6-mer frequency, TF over GST control)","1.28 fold enrichment (6-mer frequency, TF over GST control)","1.36 fold enrichment (6-mer frequency, TF over GST control)","1.25 fold enrichment (6-mer frequency, TF over GST control)","1.27 fold enrichment (6-mer frequency, TF over GST control)","1.1 fold enrichment (6-mer frequency, TF over GST control)"

# From publication PMC7862700, “An all-to-all approach to the identification of sequence-specific readers for epigenetic DNA modifications on cytosine”
